From PubChem BioAssay (Tox21)
Records with an inconclusive call do not appear. The source made the active and inactive calls. Unless noted, calls come from the whole dose curve; as a rule, active = well fitted curve in the direction sought with a large enough effect in the repeat runs; inconclusive = weak or mixed curves; inactive = no such curve, though single readings can be large; an effect the other way counts as inactive or inconclusive.

Key:
[1] = A CellTox Green Cytotoxicity Assay to monitor cytotoxicity in HepG2 cells - 24 hour (AID 1224878); note: nearly all actives have a fitted effect of over 45% in size; note: potency is the fitted concentration of half-maximal effect
Summary of the method: (§1)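 HepG2 cells, 600/well, preincubated 5 h with CellTox Green dye, then exposed to Tox21 compounds in DMSO at 37 C for up to 40 h. Dead-cell DNA fluorescence read at the indicated time point.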

[2] = A CellTox Green Cytotoxicity Assay to monitor cytotoxicity in HepG2 cells - 40 hour (AID 1224879); note: nearly all actives have a fitted effect of over 40% in size; note: potency is the fitted concentration of half-maximal effect
Summary of the method: as §1

[3] = qHTS RealTime-Glo MT Cell Viability Assay in HEK293 cells - 0 hour (AID 1224880); note: top concentration of the series differs between compounds; nearly all actives have a fitted effect of over 45% in size
Summary of the method: (§2)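 600 cells/well were plated with the nonlytic NanoLuc/prosubstrate reagent, pre-incubated 5 h, then given 23 nL of compound in DMSO. Incubation at 37 C for 40 h, with luminescence from viable-cell-reduced substrate read repeatedly from 0 h.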

[4] = A CellTox Green Cytotoxicity Assay to monitor cytotoxicity in HEK293 cells - 32 hour (AID 1224881); note: nearly all actives have a fitted effect of over 40% in size; note: potency is the fitted concentration of half-maximal effect
Summary of the method: (§3)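 HEK293 cells, 600/well, were preincubated 5 hours and then exposed to compounds at 37 C for up to 40 hours. A cell-impermeant cyanine dye staining dead-cell DNA was read by fluorescence at 0, 8, 16, 24, 32 and 40 h time points.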

[5] = A CellTox Green Cytotoxicity Assay to monitor cytotoxicity in HepG2 cells - 0 hour (AID 1224882); note: nearly all actives have a fitted effect of over 35% in size
Summary of the method: as §1

[6] = A CellTox Green Cytotoxicity Assay to monitor cytotoxicity in HepG2 cells - 32 hour (AID 1224883); note: nearly all actives have a fitted effect of over 50% in size; note: potency is the fitted concentration of half-maximal effect
Summary of the method: as §1

[7] = qHTS RealTime-Glo MT Cell Viability Assay in HepG2 cells - 16 hour (AID 1224885); note: nearly all actives have a fitted effect of over 50% in size
Summary of the method: (§4)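 Real-time, nonlytic viability: 600 HepG2 cells/well mixed with NanoLuc enzyme plus prosubstrate; 5 h settle, compound (DMSO) added by pintool; luminescence monitored over 40 h at 37 C.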

[8] = qHTS RealTime-Glo MT Cell Viability Assay in HEK293 cells - 24 hour (AID 1224886); note: top concentration of the series differs between compounds; nearly all actives have a fitted effect of over 50% in size
Summary of the method: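 Cells + reagent dispensed (600 cells/well, HEK293) → 5 h at 37 C/5% CO2 → 23 nL compound in DMSO pinned → 40 h at 37 C → luminescence read at 0, 8, 16, 24, 32, 40 h.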

[9] = qHTS RealTime-Glo MT Cell Viability Assay in HEK293 cells - 8 hour (AID 1224887); note: top concentration of the series differs between compounds; nearly all actives have a fitted effect of over 50% in size
Summary of the method: as §2

[10] = A CellTox Green Cytotoxicity Assay to monitor cytotoxicity in HEK293 cells - 16 hour (AID 1224888); note: nearly all actives have a fitted effect of over 35% in size
Summary of the method: as §3

[11] = qHTS RealTime-Glo MT Cell Viability Assay in HepG2 cells - 0 hour (AID 1224889); note: nearly all actives have a fitted effect of over 50% in size
Summary of the method: as §4

[12] = A CellTox Green Cytotoxicity Assay to monitor cytotoxicity in HepG2 cells - 8 hour (AID 1224890); note: nearly all actives have a fitted effect of over 45% in size; note: potency is the fitted concentration of half-maximal effect
Summary of the method: as §1

[13] = qHTS assay to identify small molecule antagonists of the androgen receptor (AR) signaling pathway using the MDA cell line in the presence of 0.5 nM R1881 - cell viability counter screen (AID 1259242); note: nearly all actives have a fitted effect of over 45% in size
Summary of the method: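 MDA-kb2 cells (MMTV-luciferase, AR/GR responsive) were treated with compounds plus 0.5 nM R1881 (final) for 16 hr at 37C, 0% CO2. Viability was then read in the same wells as live-cell protease fluorescence (CellTiter-Fluor, 30 min).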

[14] = target: Androgen receptor (Homo sapiens) (UniProt P10275); test: qHTS assay to identify small molecule antagonists of the androgen receptor (AR) signaling pathway using the MDA cell line in the presence of 0.5 nM R1881 (AID 1259243); note: nearly all actives have a fitted effect of over 50% in size
Chain of Androgen receptor (Homo sapiens) (P10275 whole entry, looked up): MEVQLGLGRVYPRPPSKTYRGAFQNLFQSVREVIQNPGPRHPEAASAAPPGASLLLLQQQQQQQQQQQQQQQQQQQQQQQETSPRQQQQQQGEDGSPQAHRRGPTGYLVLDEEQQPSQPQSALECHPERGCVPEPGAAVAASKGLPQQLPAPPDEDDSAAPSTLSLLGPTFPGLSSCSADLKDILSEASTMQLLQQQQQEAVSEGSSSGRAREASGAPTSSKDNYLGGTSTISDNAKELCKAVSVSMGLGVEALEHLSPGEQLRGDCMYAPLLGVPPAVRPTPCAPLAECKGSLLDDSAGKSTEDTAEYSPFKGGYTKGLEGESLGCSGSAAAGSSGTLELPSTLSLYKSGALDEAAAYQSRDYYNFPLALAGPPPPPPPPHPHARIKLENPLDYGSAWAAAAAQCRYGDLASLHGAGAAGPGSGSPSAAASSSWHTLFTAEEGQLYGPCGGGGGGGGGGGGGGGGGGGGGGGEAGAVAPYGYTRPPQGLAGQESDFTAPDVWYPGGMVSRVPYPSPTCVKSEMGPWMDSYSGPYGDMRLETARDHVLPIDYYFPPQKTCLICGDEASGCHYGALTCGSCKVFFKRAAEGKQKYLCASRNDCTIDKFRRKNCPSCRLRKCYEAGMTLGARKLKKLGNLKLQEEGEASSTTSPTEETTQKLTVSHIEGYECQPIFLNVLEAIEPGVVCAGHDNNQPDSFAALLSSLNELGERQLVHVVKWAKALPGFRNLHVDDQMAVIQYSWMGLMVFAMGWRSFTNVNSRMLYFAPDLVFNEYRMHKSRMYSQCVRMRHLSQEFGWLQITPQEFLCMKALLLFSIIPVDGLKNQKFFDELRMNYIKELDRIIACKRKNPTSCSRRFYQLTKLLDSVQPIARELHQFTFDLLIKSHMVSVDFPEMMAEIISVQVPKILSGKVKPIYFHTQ
Summary of the method: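 MDA-kb2 cells (MMTV-luciferase, responsive to AR and GR) at 3,000/well, rested 5 h at 37C, 0% CO2, then given compounds plus 0.5 nM R1881 (final) for 16 hr. Luciferase read with ONE-Glo after 30 min at room temperature.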

[15] = qHTS assay to identify small molecule HDAC inhibitors (AID 1259364)
Summary of the method: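 Wild-type HCT-116 cells, plated overnight at 37 C, exposed to compounds 2 hr at 37 C; luminogenic HDAC-Glo substrate then added 30 min at room temperature. Luminescence reports relative endogenous class I/II HDAC activity.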

[16] = qHTS assay to identify small molecule HDAC inhibitors - cell viability counter screen (AID 1259365)
Summary of the method: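 Measured quantity is CellTiter-Glo luminescence from wild-type HCT-116 cells after compound incubation of 2hr at 37C, 5% CO2; reagent developed 30min at room temperature.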

[17] = qHTS assay to identify small molecule antagonists of the estrogen receptor alpha (ER-alpha) signaling pathway using the BG1 cell line in the presence of 0.1 nM 17-beta-estradiol - cell viability counter screen (AID 1259241); note: nearly all actives have a fitted effect of over 40% in size
Summary of the method: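 In this screen, hormone-deprived VM7Luc4E2 cells were seeded at 4,000 per well, dosed with compound and 0.1 nM estradiol final, and incubated 22 hr at 37C and 5% CO2; fluorogenic live-cell protease signal reported viability.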

[18] = target: Estrogen receptor (Homo sapiens) (UniProt P03372); test: qHTS assay to identify small molecule antagonists of the estrogen receptor alpha (ER-alpha) signaling pathway using the BG1 cell line in the presence of 0.1 nM 17-beta-estradiol (AID 1259244); note: nearly all actives have a fitted effect of over 50% in size
Chain of Estrogen receptor (Homo sapiens) (P03372 whole entry, looked up): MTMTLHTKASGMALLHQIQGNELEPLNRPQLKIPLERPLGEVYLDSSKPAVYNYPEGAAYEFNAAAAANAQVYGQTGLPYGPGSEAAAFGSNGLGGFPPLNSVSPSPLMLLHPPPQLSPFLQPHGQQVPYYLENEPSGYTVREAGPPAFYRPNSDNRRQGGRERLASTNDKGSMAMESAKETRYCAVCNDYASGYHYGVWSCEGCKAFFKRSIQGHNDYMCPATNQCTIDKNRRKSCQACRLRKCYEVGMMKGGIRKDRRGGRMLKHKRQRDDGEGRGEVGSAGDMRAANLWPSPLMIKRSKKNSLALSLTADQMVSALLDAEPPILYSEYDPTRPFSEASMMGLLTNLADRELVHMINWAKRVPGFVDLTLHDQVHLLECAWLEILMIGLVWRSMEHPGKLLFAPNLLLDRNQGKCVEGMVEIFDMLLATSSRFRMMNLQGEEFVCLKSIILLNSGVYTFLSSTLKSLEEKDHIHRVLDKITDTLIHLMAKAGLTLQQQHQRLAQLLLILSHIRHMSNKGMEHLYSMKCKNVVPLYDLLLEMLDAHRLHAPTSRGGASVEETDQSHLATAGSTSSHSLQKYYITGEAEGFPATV
Summary of the method: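 VM7Luc4E2 cells (endogenous full-length ER-alpha, 4×ERE-luciferase), kept 5 days in phenol red-free, charcoal-stripped FBS medium; 4,000 cells/well. Compounds added with 0.1 nM (final) 17beta-estradiol, 22 hr at 37C; luminescence read with ONE-Glo after 30 min.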

[19] = qHTS assay to identify small molecule phospholipidosis (PLD) inducers (AID 1259344; active = well fitted curve in the direction sought with a large enough effect; an effect the other way counts as inactive or inconclusive)
Summary of the method: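 HepG2 cells grown on collagen I take up LipidTOX Red while exposed to compound for 24 h; after fixation they are imaged at 20x and pit metrics are extracted.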

[20] = A CellTox Green Cytotoxicity Assay to monitor cytotoxicity in HEK293 cells - 8 hour (AID 1224884); note: nearly all actives have a fitted effect of over 35% in size
Summary of the method: as §3
% is set by controls: 0 for no effect and ±100 for the full control effect.

COC(=O)c1cc(Cl)c(NC(C)=O)cc1OC
inactive: Potency [1] | Potency [2] | Potency [3] | Potency [4] | Potency [5] | Potency [6] | outcome [7] | outcome [8] | outcome [9] | Potency [10] | Potency [11] | Potency [12] | outcome [13] | Potency [14] | Potency [15] | outcome [16]

CN1CCN(C(=O)C2CCCCC2)CC1
inactive: Potency [1] | Potency [2] | Potency [3] | Potency [4] | Potency [5] | Potency [6] | outcome [7] | outcome [8] | outcome [9] | Potency [10] | Potency [11] | Potency [12] | outcome [17] | outcome [13] | outcome [18] | Potency [19] | Potency [15] | outcome [16]

Cc1ccc(Br)cc1
inactive: Potency [1] | Potency [2] | Potency [3] | Potency [4] | Potency [5] | Potency [6] | Potency [20] | outcome [7] | outcome [8] | outcome [9] | Potency [11] | Potency [12] | outcome [17] | outcome [13] | Potency [15] | outcome [16]

C/C=C/C(=O)CCCC
inactive: Potency [1] | Potency [2] | Potency [3] | Potency [4] | Potency [5] | Potency [6] | Potency [20] | outcome [7] | outcome [8] | outcome [9] | outcome [13] | outcome [18] | Potency [15] | outcome [16]

CCOC(=O)CC
inactive: Potency [1] | Potency [2] | Potency [3] | Potency [4] | Potency [5] | Potency [6] | outcome [7] | outcome [8] | outcome [9] | Potency [10] | Potency [11] | Potency [12] | outcome [17] | outcome [13] | Potency [15] | outcome [16]

CC(C)OC(=O)C(C(=O)OC(C)C)=C1SC=CS1
inactive: Potency [1] | Potency [2] | Potency [3] | Potency [4] | Potency [5] | Potency [6] | Potency [20] | outcome [7] | Potency [10] | Potency [11] | Potency [12] | outcome [17] | outcome [13] | Potency [14] | Potency [19] | Potency [15] | outcome [16]

C/C=C(\C)C(=O)OC/C=C(\C)CCC=C(C)C
inactive: Potency [1] | Potency [2] | Potency [3] | Potency [4] | Potency [5] | Potency [6] | Potency [20] | outcome [7] | outcome [8] | outcome [9] | Potency [11] | Potency [12] | outcome [17] | outcome [13] | outcome [18] | outcome [16]

COCc1nnc(-c2ccc[n+]([O-])c2)n1-c1c(Cl)c(Cl)cc2[nH]c(=O)c(=O)[nH]c12
inactive: Potency [1] | Potency [2] | Potency [3] | Potency [4] | Potency [5] | Potency [6] | Potency [20] | outcome [7] | outcome [8] | outcome [9] | Potency [11] | outcome [13] | Potency [14] | outcome [18] | Potency [15] | outcome [16]

CC(=O)c1c(C)cc(C(C)(C)C)cc1C
inactive: Potency [3] | Potency [5] | Potency [20] | outcome [7] | Potency [10] | Potency [11] | outcome [17] | outcome [13] | Potency [15] | outcome [16]
active: Potency [1] 34.7 µM | Potency [2] 38.9 µM | Potency [4] 24.5 µM | Potency [6] 38.9 µM | Potency [12] 43.6 µM

C/C=C(\C)C=O
inactive: Potency [1] | Potency [2] | Potency [3] | Potency [4] | Potency [5] | Potency [6] | outcome [7] | outcome [8] | outcome [9] | Potency [10] | Potency [11] | Potency [12] | outcome [17] | outcome [13] | outcome [18] | Potency [15] | outcome [16]

CCOC(=O)COc1ccc2c(C)c(CCN(CC)CC)c(=O)oc2c1Cl
inactive: Potency [1] | Potency [2] | Potency [3] | Potency [4] | Potency [5] | Potency [6] | Potency [20] | outcome [7] | outcome [8] | Potency [10] | Potency [11] | Potency [12] | outcome [17] | outcome [13] | outcome [18] | Potency [19] | Potency [15] | outcome [16]

NC[C@H]1O[C@H](O[C@H]2[C@H](O)[C@@H](O[C@H]3O[C@H](CO)[C@@H](O)[C@H](N)[C@H]3O)[C@H](N)C[C@@H]2N)[C@H](N)[C@@H](O)[C@@H]1O
inactive: cytotoxicity [1] -0.281% [at 15.8 µM] | cytotoxicity increase [2] -4.11% [at 15.8 µM] | activity change, negative = cytotoxicity [3] -0.44% [at 15.8 µM] | cytotoxicity increase [4] -0.0128% [at 15.8 µM] | cytotoxicity [5] 1.75% [at 15.8 µM] | cytotoxicity increase [6] -2.59% [at 15.8 µM] | activity change, negative = cytotoxic [7] 3.1% [at 15.8 µM] | activity change, negative = cytotoxicity [8] 5.12% [at 15.8 µM] | activity change, negative = cytotoxicity [9] 14.7% [at 15.8 µM] | activity change [10] 2% [at 15.8 µM, hits give high values] | activity change, negative = cytotoxicity [11] 5.28% [at 15.8 µM] | cytotoxicity increase [12] 0.922% [at 15.8 µM] | activity change, negative = cytotoxicity [17] 2.9% [at 19 µM] | viability change, negative = cytotoxic [13] -0.928% [at 19 µM] | Potency [19] | activity change, negative = inhibition [15] 0.718% [at 19 µM] | activity change, negative = cytotoxicity [16] -0.176% [at 19 µM]

C=CCn1cc[n+](C)c1
inactive: Potency [1] | Potency [2] | Potency [3] | Potency [4] | Potency [5] | Potency [6] | outcome [7] | outcome [8] | outcome [9] | Potency [10] | Potency [11] | Potency [12] | outcome [13] | outcome [18] | Potency [15] | outcome [16]
